Screening results as filed in PubChem BioAssay.
Most compounds without a hit are left out; they make up all but 2.3% or so of the library.
Tau fluor cs: counter-screen for tau fibril formation inhibitors | tau K18 P301L Alexa594 fluorescence, heparin fibrillization | Potency, µM (titrated, usually from 57.7 µM), for the others: at the highest dose activity change, negative = decrease | 280,000 tested, 0.93% active | AID 1463; further: potency means the concentration at half of the fitted maximal effect; nearly all actives have a fitted effect of over 55% in size
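Human K18 P301L tau (15 uM unlabeled plus 0.24 uM Alexa 594-labeled, final) in 100 mM sodium acetate pH 7 was mixed with compound and 20 uM heparin and incubated 6 hr at 37 C.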
Tau fibril FP: tau fibrillization inhibition (FP). 280,000 tested, 0.39% active. Potency, µM (highest dose often 57.7 µM), without a hit: at the highest dose activity, negative = inhibition, usual class: inhibitors. P10636. K18 P301L tau heparin fibrillization, Alexa594 FP, 6 h. AID 1468; further: potency means the concentration at half of the fitted maximal effect; nearly all actives have a fitted effect of over 55% in size
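K18 P301L tau (15 uM unlabeled/0.24 uM Alexa 594-labeled, final) + compound + heparin 20 uM final; 100 mM NaOAc pH 7; 6 hr 37 C; ThT 30 uM final added, 1 hr RT; FP ex 555/em 632 nm.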
FBPA coupling cs: inhibits coupling enzyme system, counter-screen for aldolase hits | coupling enzyme system counterscreen, AmpLite Red fluorescence | activity change, negative = inhibition, % at 58.2 µM, hits read low | 290,000 tested, 0.67% active | AID 2472; in the data active means activity change below about -30%
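Activity here indicates interference with the coupling reaction, not aldolase inhibition. Compounds at 57.5 uM final met coupling enzymes for 10 min at RT; substrate and AmpLite Red detection followed, with a 525/598 nm fluorescence read after 20 min.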
USP1-UAF1 inh: USP1/UAF1 (human) deubiquitinase inhibition | AID 743255 | Potency, µM (series often up to 57.1 µM), for inactives: top-dose activity change, negative = inhibition, actives largely listed as inhibitors | O94782 | 390,000 tested, 0.23% active | recombinant USP1/UAF1, Ub-Rhodamine cleavage fluorescence; further: potency means the concentration at half of the fitted maximal effect; nearly all actives have a fitted effect of over 60% in size
Target sequence (O94782 whole entry, looked up): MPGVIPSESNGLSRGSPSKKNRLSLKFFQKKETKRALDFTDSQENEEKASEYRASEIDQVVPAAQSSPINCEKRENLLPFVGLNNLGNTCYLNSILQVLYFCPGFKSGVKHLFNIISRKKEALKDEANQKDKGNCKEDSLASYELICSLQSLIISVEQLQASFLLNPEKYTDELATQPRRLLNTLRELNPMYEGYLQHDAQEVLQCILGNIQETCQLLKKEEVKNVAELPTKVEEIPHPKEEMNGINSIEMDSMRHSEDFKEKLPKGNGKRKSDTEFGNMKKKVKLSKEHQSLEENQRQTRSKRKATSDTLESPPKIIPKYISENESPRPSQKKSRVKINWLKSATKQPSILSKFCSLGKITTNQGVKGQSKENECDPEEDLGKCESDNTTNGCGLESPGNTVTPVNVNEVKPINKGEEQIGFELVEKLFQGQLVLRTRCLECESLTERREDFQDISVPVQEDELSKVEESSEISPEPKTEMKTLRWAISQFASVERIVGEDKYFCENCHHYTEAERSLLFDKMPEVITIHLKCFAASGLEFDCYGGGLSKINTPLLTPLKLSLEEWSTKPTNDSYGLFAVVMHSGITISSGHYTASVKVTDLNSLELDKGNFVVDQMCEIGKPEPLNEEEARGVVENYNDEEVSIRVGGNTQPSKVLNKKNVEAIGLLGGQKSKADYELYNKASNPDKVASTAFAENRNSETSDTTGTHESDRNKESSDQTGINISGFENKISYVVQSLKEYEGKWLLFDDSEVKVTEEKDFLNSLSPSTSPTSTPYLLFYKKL
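USP1/UAF1 complex at 1 nM was preincubated with compound for 15 min at room temperature, then Ub-Rho substrate (150nM final) was added. Fluorescence (480/540 nm) was read kinetically, 6 reads every 60 seconds.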
Tau fibril ThT: blocks human tau fibril formation measured by thioflavin T. P10636. recombinant tau K18 P301L (four-repeat tau fragment), heparin-induced fibrillization, ThT fluorescence. Potency, µM (series often up to 57.4 µM), without a hit: at the highest dose activity, negative = inhibition, most hits filed as inhibitors. 270,000 tested, 2.1% active. AID 1460; further: potency means the concentration at half of the fitted maximal effect; nearly all actives have a fitted effect of over 55% in size
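K18 P301L tau (15 uM + 0.24 uM Alexa 594-tagged), heparin 20 uM, NaOAc pH 7, 6 h 37 C; ThT 30 uM, 1 h RT, ex 450/em 510 nm.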
* hit, by the source's call; ? = inconclusive; · = no result given; ! = a repeat was not active; [ ] = remark or other dose. Unless noted, the call rests on the fitted dose curve; in most records, active means well fitted curve in the direction sought with a large enough effect; inconclusive means small, poorly fitted or top-dose-only effect, or another doubt; inactive means no such curve, though single readings can be large; an effect the other way counts as inactive or inconclusive. On the % scale 0 is the no-effect control and ±100 the full control effect.

SMILES | Tau fluor cs | Tau fibril FP | FBPA coupling cs | USP1-UAF1 inh | Tau fibril ThT
N#CCCN(CC#Cc1ccccc1)OCc1ccccc1 | 2%[11.6 µM] | 8%[11.6 µM] | 0 | · | -3%[11.5 µM]
COCCn1c(=O)c(-c2ccc(Cl)cc2)nc2cnc(N3CCOCC3)nc21 | · | · | 2 | · | ·
CO/N=C\[C@@H](NS(=O)(=O)c1ccc(C)cc1)[C@H](C)/C=C\CC(=O)OC | -2%[11.6 µM] | ? | -3 | · | 4%[11.5 µM]
CCN1/C(=C\C(C)=O)Sc2ccc(OC)cc21 | -11% | -4% | -1 | 0% | -14%
COc1ccc2[nH]c3nc(SCC(=O)Nc4ccc5c(c4)OCO5)nnc3c2c1 | -19% | -12% | 8 | -5% | ?
Cc1ccc2sc(NNC(=O)c3cc(=O)c4ccccc4o3)nc2c1C | ? | -14% | -47* | 32µM* | 4µM*
O=C(CSc1nc(-c2ccccc2)[nH]c1-c1ccccc1)Nc1ccc2c(c1)OCCO2 | 10µM*[quencher] | -14% | · | -18% | ?
Clc1ccc(-c2csc(NNC3=NCCCCC3)n2)cc1 | ? | ? | -2 | 0% | 32µM*
CCCCCCCCCCCCCCCCCC(=O)OCC(C)O (stereo not drawn) | ? | ? | 1 | · | 14µM*
CCOc1ccc(Nc2c3ccccc3nc3ccccc23)cc1 | ? | 14% | -2 | -11% | 20µM*
Cc1[nH]c2ccccc2c1/C=N/NC(=O)c1cccc(S(=O)(=O)Nc2ccccc2Cl)c1 | 11µM*[quencher] | ? | -26 | -20% | ?
Cc1ccc(S(=O)(=O)NC2OC(=O)C(Cl)=C2Cl)cc1 (stereo not drawn) | -19% | ? | 2 | -22% | 28µM*
O=C1CCCC(O)=C1N=Nc1ccc2c(c1)OCO2 | -15% | 3% | 1 | ? | ?
CCOc1ccc(/C=C2/SC(=O)NC2=S)cc1 | ? | -4% | 6 | -20% | 3.2µM*
N#CCCn1nc(-c2ccccc2)cc1Nc1ccccc1NC(=O)C(F)(F)F | -23% | 1% | 2 | -2% | -4%
CCOc1ccc(N=Nc2c(=O)[nH]n3c(=O)cc(C)[nH]c23)cc1 | -13% | 8% | 3 | -11% | 3.5µM*
CN(C)c1ccc(/C=C2/C(=O)N(c3ccc([N+](=O)[O-])cc3)N=C2N2CCOCC2)cc1 | ? | -6% | -2 | · | 16µM*
CCOc1ccc(CCNC(=O)c2ccc(CS(=O)(=O)Cc3ccccc3Cl)o2)cc1OCC | -4% | 6% | · | -33% | 4%
O=C(O)CCCNc1cc(N2CCN(C(=O)c3ccco3)CC2)c2noc3c2c1C(=O)c1ccccc1-3 | · | · | -18 | 28µM* | ·
COCCn1nnnc1CN(Cc1cc2cc(OC)c(OC)cc2[nH]c1=O)C1CCCC1 | -2% | -10% | 2 | -12% | 0%
COc1cccc(NC(=O)Nc2cccc(C(=O)O)c2)c1 | -4% | 6% | 4 | -12% | -10%
Cc1[nH]c2ccccc2c1CCCO | 2% | 3% | -1 | -16% | 6%
CCOC(=O)c1c(N)sc(C(N)=O)c1C | 1% | -3% | 6 | 2% | -8%
COc1ccc2c(c1OC)C(Cc1ccccc1)N1CCc3cc4c(cc3C1=C2)OCO4 (stereo not drawn) | ? | -11% | -33* | · | 16µM*
Cc1ccccc1NC(=O)c1nc(-c2ccncc2)no1 | ? | 3% | · | -12% | -17%
SMILES | Tau fluor cs | Tau fibril FP | FBPA coupling cs | USP1-UAF1 inh | Tau fibril ThT
N=C1/C(=C\c2ccc(-c3cc(Cl)cc(Cl)c3)o2)C(=O)N=C2SC=C(c3ccccc3)N12 | -25% | 5% | -1 | -8% | 4µM*
Cc1cc(C)c(NC(=O)CNC(=O)COC(=O)/C=C/c2cccs2)c(C)c1 | · | · | · | -7% | ·
CN(C)S(=O)(=O)c1ccc(C(=O)OCC2CC2(Cl)Cl)cc1 (stereo not drawn) | · | · | -1 | -14% | ·
COc1ccccc1NCC(=O)NNC(C)C(=O)Nc1cccc(Cl)c1 (stereo not drawn) | -17% | 0% | -14 | -7% | -9%
O=C1/C(=C/c2ccccc2)CCCc2ccccc21 | -17% | -7% | 0 | -8% | ?
Cc1oc(=O)c(NC(=O)c2ccccc2)cc1C(=O)c1ccccc1 | -14% | ? | -1 | -27% | 25µM*
Cc1ccccc1OCCSc1nc2ccc(NC(=O)c3cccs3)cc2s1 | ? | 10µM* | · | -25% | 14%
CCOC(=O)c1cc(C)n(Cc2cccc(OC)c2OC)c1C | -19% | -15% | -1 | -10% | ?
CCN(CC)c1nc(N)nc(NS(=O)(=O)c2ccc(Cl)cc2)n1 | -8% | -3% | -33* | -11% | -5%
COc1ccccc1/C=N/NC(=O)c1c(-c2ccccc2)noc1C | · | · | -34* | -25% | ·
CCOC(=O)/C(=C\C=C1/Sc2cc(OCC)c(OCC)cc2N1CC)C(C)=O | -12% | ? | -8 | 25µM* | ?
Cc1c(Cl)cccc1NC(=S)N=Nc1c(O)n(CN2CCOCC2)c2ccccc12 | 18µM*[quencher] | -14% | -2 | -16% | ?
CNC(=S)N/N=C/c1ccc(-c2ccc(Cl)c([N+](=O)[O-])c2)o1 | ? | -13% | 1 | -4% | ?
Cc1ccc(CS(=O)(=O)c2ncc(Cl)c(C(=O)Nc3nc4ccc(C)cc4s3)n2)cc1 | ? | -17% | · | -26% | 22µM*
COc1ccc(S(=O)(=O)NCC(c2ccco2)N2CCOCC2)cc1OC (stereo not drawn) | -2% | -2% | · | 3% | -2%
Cc1ccc(Cl)cc1Nc1nc(-c2sc(NC(=O)c3ccco3)nc2C)cs1 | ? | -1% | 2 | -33% | ?
COc1ccc(NC(=O)CN(C)S(=O)(=O)c2ccc3[nH]c4c(c3c2)CCCC4)cc1OC | ? | 15% | · | -15% | -15%
COc1cc(/C=N\NC(=O)c2ccc(C)nc2)ccc1OC(=O)c1ccc2c(c1)OCO2 | -26% | 25µM* | 1 | -21% | -4%
COc1ccccc1OCCCn1cc(C#N)c2ccccc21 | -29% | -5% | -32* | -6% | ?
CC(=O)NNc1nc(-c2ccc(NC(C)=O)cc2)cs1 | -6% | -3% | 0 | -6% | -1%
CCOC(=O)c1nn(-c2ccccc2C)c(=O)c2c(N)scc12 | -26% | 18µM* | -55* | ? | 16µM*
O=C1/C(=C/c2ccc(O)c([N+](=O)[O-])c2)SC(=S)N1Cc1ccccc1 | ? | 3% | 7 | -18% | 7.1µM*
O=C(CN1C(=O)COc2ccc(Cl)cc21)Nc1cccc(C(=O)O)c1 | -9% | -8% | · | ? | -2%
N#CCCn1c(=O)c(-c2cccs2)nc2cnc(N3CCOCC3)nc21 | · | · | 3 | · | ·
Cc1c(Cl)cccc1N1C(=O)C(N2C(=O)c3cccc([N+](=O)[O-])c3C2=O)C1c1cccs1 (stereo not drawn) | -3% | 5% | -42* | -20% | -7%
CN(C)S(=O)(=O)c1ccc2c(c1)/C(=C/c1cc3c([nH]1)CCCC3)C(=O)N2 | ? | -20% | · | 32µM* | ?
